Compound activity: PubChem BioAssay, Broad Institute
Tg IFNy HTS: blocks Toxoplasma gondii growth in the presence of IFN-gamma. Toxoplasma gondii growth in IFN-gamma-treated host cells; stronger effect = lower value. activity change, negative = inhibition, % (no concentration beside the values). actives 3.8% (n = 69,000); in the data active = activity change below about -70%, passing the limit was not always enough;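 also: host cells are HeLa cells infected with Toxoplasma gondii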
An asterisk follows results filed as active; ! = repeats disagree. The entries come from a sample that favours hits as a whole.

Results for COc1cccc(CNC(=O)c2nc(-c3ccc(C)cc3)n3c2CCCCC3)c1 ?
Tg IFNy HTS: -107.9*

How did CC(=O)O[C@@]12CO[C@@H]1C[C@H](O)[C@@]1(C)C(=O)[C@H](O)C3=C(C)[C@@H](OC(=O)[C@H](O)[C@@H](NC(=O)OC(C)(C)C)c4ccccc4)C[C@@](O)([C@@H](OC(=O)c4ccccc4)[C@H]21)C3(C)C do in these assays?
Tg IFNy HTS: -72.3*!

What do the screens show for `CCOc1ccc(NC(=O)Cn2ncc3c(N(CC)CC)ncnc32)cc1`?
Tg IFNy HTS: 75.0

What do the screens show for `CC(C)N=C(N)/N=C(\N)Nc1ccc(Cl)cc1`?
Tg IFNy HTS: 12.2

How did N#Cc1ccc(-c2ccc3c(c2)[C@@H]2[C@@H](CCN2C(=O)C2CCCCC2)[C@H](CO)N3)cc1 do in these assays?
Tg IFNy HTS: -62.8

What do the screens show for `O=C1CCCN1[C@@H]1CCO[C@]2(CCN(c3ncc(F)cn3)C2)C1`?
Tg IFNy HTS: -7.0

Results for CCOC(=O)c1c[nH]c2ccc(OC)cc2c1=O ?
Tg IFNy HTS: -87.8*

Results for CCOCC1CN(C(=O)Cc2ccsc2)Cc2ccnn2C1 (stereo not given) ?
Tg IFNy HTS: 7.6

How did COc1cnc(C2(O)CCN(C(=O)Cc3ccc(S(C)(=O)=O)cc3)CC2)c(OC)n1 do in these assays?
Tg IFNy HTS: -4.5

Results for Cc1oc(-c2ccc(C(=O)NCc3ccccc3Cl)cc2)nc1CN1CCc2ccccc21 ?
Tg IFNy HTS: -49.3

How did CC1CCN(c2ncnc3c2cnn3CC(=O)Nc2ccccc2F)CC1 do in these assays?
Tg IFNy HTS: 237.1

Results for Cc1cc(C(F)(F)F)nn1CC(=O)N1CCCC1c1ccc(F)cc1 (stereo not given) ?
Tg IFNy HTS: -77.9*

What do the screens show for `CN(Cc1ccoc1)c1nc(C(C)(C)C)nc2c1cnn2C`?
Tg IFNy HTS: -59.8

Results for c1ccc(NCc2cn3c(n2)CN(Cc2ccoc2)CC3)nc1 ?
Tg IFNy HTS: -53.8

Results for Cc1cc(C)n(Cc2nc(-c3ccc(NC(=O)c4cccs4)cc3)oc2C)n1 ?
Tg IFNy HTS: -25.3

Results for CCOc1ccc(CNC(=O)C2=C(C)C(=O)OC23CCN(C(C)=O)CC3)cc1 ?
Tg IFNy HTS: 40.7

Results for COCC1CC2OCCN(C(=O)c3ccc4ncccc4c3)C2C1 (stereo not given) ?
Tg IFNy HTS: -14.0

Results for Cc1oc(-c2ccc(C(=O)N3CCCCCC3)cc2)nc1CN1CCc2ccccc21 ?
Tg IFNy HTS: -101.2*

What do the screens show for `O=C(Cn1ncc2c(N3CCCC3)ncnc21)Nc1ccc(Br)cc1`?
Tg IFNy HTS: 195.1

What do the screens show for `CCC(=O)O[C@@]1(C(=O)CCl)[C@@H](C)C[C@H]2[C@@H]3C[C@H](F)C4=CC(=O)C=C[C@]4(C)[C@]3(F)[C@H](O)C[C@@]21C`?
Tg IFNy HTS: 3.4

What do the screens show for `CCc1cc(CN(C)c2ncc(F)c(N3CCOCC3)n2)on1`?
Tg IFNy HTS: -2.8

How did S=C(NCc1ccccc1)NCc1cccc(CNC(=S)NCc2ccccc2)c1 do in these assays?
Tg IFNy HTS: -2.4

Results for O=C(N1CCC(n2c(=O)oc3cccnc32)CC1)C1(c2ccc(Cl)cc2)CCCCC1 ?
Tg IFNy HTS: -5.7

What do the screens show for `O=S(=O)(Cc1noc(-c2ccsc2)n1)c1ccccn1`?
Tg IFNy HTS: 10.6

What do the screens show for `O=C(NCCc1ccccc1)c1ccccc1Cl`?
Tg IFNy HTS: 248.1

How did CCCc1ccc(C2CC(=O)Nc3cc4c(cc32)OCO4)o1 (stereo not given) do in these assays?
Tg IFNy HTS: -87.9*

What do the screens show for `CCOc1ccc(NC(=O)N2CCc3nc(-c4cccc(OC)c4)sc3C2)cc1`?
Tg IFNy HTS: 16.7

Results for Cc1oc(-c2ccc(NC(=O)c3ccccc3F)cc2)nc1Cn1cccn1 ?
Tg IFNy HTS: -59.2

What do the screens show for `COCCNc1c(C(=O)OC)c(=O)[nH]c2ccc(F)cc12`?
Tg IFNy HTS: 34.7

What do the screens show for `CCOC(=O)c1nc(N2CCOCC2)c2ccccc2n1`?
Tg IFNy HTS: 92.5

Results for CN1C(=O)CCCC12CCCN(C(=O)c1ccc3ccccc3n1)C2 (stereo not given) ?
Tg IFNy HTS: 6.9

What do the screens show for `CC(C)CN(Cc1ccsc1)C(=O)c1coc(CN2CCOCC2)c1`?
Tg IFNy HTS: 0.8

What do the screens show for `Cc1c(C(=O)N2CCC(c3ncc4c(n3)CCN(C)C4)C2)[nH]c2ccc(F)cc12` (stereo not given)?
Tg IFNy HTS: 75.0

What do the screens show for `Cc1cc(C)n(C)c(=O)c1C(=O)NCc1cccnc1Oc1ccccc1F`?
Tg IFNy HTS: 29.6

Results for Cc1ccc(Nc2cc(C)nc3c(C)cccc23)cc1 ?
Tg IFNy HTS: -59.1

Results for COc1ccc(-c2nc3c(s2)CN(S(=O)(=O)c2ccc(C)c(C)c2)CC3)cc1 ?
Tg IFNy HTS: -103.1*

What do the screens show for `O=C(O)C(Cc1ccc(F)cc1)c1ccccc1` (stereo not given)?
Tg IFNy HTS: -10.1

How did c1cc(-c2cnccn2)c2cccnc2c1 do in these assays?
Tg IFNy HTS: -49.0

Results for Cc1oc(-c2ccc(NC(=O)COc3ccccc3)cc2)nc1Cn1cccn1 ?
Tg IFNy HTS: 56.4

Results for CCc1cc(C(C)Nc2nc(-c3cccnc3)nc3c2CNC3)on1 (stereo not given) ?
Tg IFNy HTS: -88.2*

What do the screens show for `CN1CCn2c(-c3cccc(F)c3)cnc2C12CCN(c1ncccn1)CC2`?
Tg IFNy HTS: 52.8

Results for O=C1COc2cc3c(cc2N1)NC(=O)CC3c1nccs1 (stereo not given) ?
Tg IFNy HTS: -1.0

How did COc1ccc(C[C@H]2CN(Cc3cc(C)on3)CC[C@@H]2OC)cc1 do in these assays?
Tg IFNy HTS: -11.0

Results for CCOc1ccccc1-c1noc(-c2c(O)c3cc(C)ccc3[nH]c2=O)n1 ?
Tg IFNy HTS: 18.4

Results for COc1ccc(Oc2ccc(NC(=O)Nc3ccc(SC(F)(F)F)cc3)cn2)cc1 ?
Tg IFNy HTS: -87.6*

Results for O=C(c1n[nH]c2c1CCCCCC2)N1CCCN(c2ccccn2)CC1 ?
Tg IFNy HTS: 9.9

How did Cc1oc(-c2ccc(NC(=O)c3cccc(C(F)(F)F)c3)cc2)nc1Cn1cccn1 do in these assays?
Tg IFNy HTS: -49.0

What do the screens show for `COc1ccccc1OCCn1c(C(F)(F)F)nc2cc3c(cc21)OCCCO3`?
Tg IFNy HTS: -23.3

How did O=C(Nc1cnn(Cc2cccc(F)c2)c1)C1OCCc2ccccc21 (stereo not given) do in these assays?
Tg IFNy HTS: -96.9*

How did O=C(O)c1cccnc1CN(Cc1ccccc1)C1CCS(=O)(=O)C1 (stereo not given) do in these assays?
Tg IFNy HTS: 31.7

How did CCN(CC)C(=O)Oc1ccnc2cc(Cl)ccc12 do in these assays?
Tg IFNy HTS: -40.1

What do the screens show for `Cn1cccc1C(=O)NCc1cnc2n1CCN(Cc1ccc(F)cc1)C2`?
Tg IFNy HTS: -6.1
